According to PubChem BioAssay (Tox21):
Several values for one entry are separate records, joined by “and”; a condition that tells them apart may be missing. Identical values can stand only once. Records with an inconclusive call do not appear. Where a call stands in place of a potency, no number is given. Unmarked numbers belong to inactive results. Activity calls are given as the source filed them. The call rests on the fitted dose curve; in most records, active means well fitted inhibition curve with a large enough effect in the repeat runs; inconclusive means weak or mixed curves; inactive means no such curve, though single readings can be large or run the other way.

Biological target: Cytochrome P450 2C9 (Homo sapiens) (UniProt P11712)
Test: Cytochrome P450 Family 2 Subfamily C Member 9 (CYP2C9) small molecule antagonists: luciferase reporter qHTS assay (AID 1671198); further: nearly all actives have a fitted effect of over 50% in size
Details: P450-Glo CYP2C9 enzyme assay, luciferin luminescence; series mostly up to 115 µM
From the text: U.S. Tox21 Program National Center for Advancing Translational Sciences [NCATS] U.S. Environmental Protection Agency [EPA] National Institutes of Environmental Health Sciences [NIEHS] National Toxicology Program [NTP] U.S. Food and Drug Administration [FDA] Tox21 Assay Overview: Cytochrome P450 (CYP) enzymes are membrane-bound hemeproteins that play a key role in metabolism of drugs and xenobiotics. Evaluation of the effect of chemicals on CYP isozymes is useful to minimize the adverse drug reactions and toxicities in drug development process. Tox21 chemicals were tested for their effect on CYP enzyme activities by using P450-Glo (TM) screening systems (Promega Corporation, Madison, WI). These systems provide a luminescent method containing proluciferin substrates and are converted to luciferin products by CYP isozymes. The luciferin products formed are detected with a luciferin detection reagent, and the amount of light produced is proportional to CYP activity. P450-Glo (TM) CYP2C9 screening system (Catalog. No. V9790) was used to detect the compounds that interfere in CYP2C9 activity.
Tox21 Assay Protocol Summary: Two ul of enzyme-substrate mix was dispensed into medium binding white/solid 1536-well plates (Greiner Bio-One North America Inc., Monroe, NC) using a BioRaptr Flying Reagent Dispenser (FRD, Beckman Coulter, Brea, CA). […] The assay plates were incubated at room temperature for 10 min. Then 2 ul of NADPH regeneration solution was added to each well of the assay plates using an FRD and incubated at 37C for 1 h. The reaction was stopped by adding 4 ul of detection reagent using an FRD and after 20 min incubation at room temperature the luminescence signal was measured using a ViewLux plate reader (Perkin Elmer, Shelton, CT). Data were expressed as relative luminescence units.
Potency means the concentration at half of the fitted maximal effect.

Sequence of Cytochrome P450 2C9 (Homo sapiens) (P11712 whole entry, looked up): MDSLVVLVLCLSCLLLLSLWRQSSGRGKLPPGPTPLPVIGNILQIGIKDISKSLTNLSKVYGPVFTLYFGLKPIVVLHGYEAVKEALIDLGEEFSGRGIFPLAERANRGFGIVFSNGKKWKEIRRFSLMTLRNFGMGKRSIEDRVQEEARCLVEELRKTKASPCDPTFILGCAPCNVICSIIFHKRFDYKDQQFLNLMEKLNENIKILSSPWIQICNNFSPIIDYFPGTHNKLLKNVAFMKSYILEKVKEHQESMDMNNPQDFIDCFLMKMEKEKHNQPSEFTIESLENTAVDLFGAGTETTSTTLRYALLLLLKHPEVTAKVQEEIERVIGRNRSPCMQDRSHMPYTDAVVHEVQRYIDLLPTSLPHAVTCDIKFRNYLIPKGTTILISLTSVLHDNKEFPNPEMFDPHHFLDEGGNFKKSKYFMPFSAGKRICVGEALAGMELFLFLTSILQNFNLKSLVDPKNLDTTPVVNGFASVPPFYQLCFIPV

SMILES | Potency | activity change, negative = inhibition
CC(C)(C)C(=O)Cl | inactive | –
O=S1(=O)OCCO1 | inactive | –
CS(=O)(=O)Cl | inactive | –
CCC1(c2ccccc2)CCC(=O)NC1=O (stereo not given) | inactive | –
CCCCCCCCBr | inactive | –
CC(C)C(C)(N)C#N (stereo not given) | inactive | –
CCC(=O)OC1(c2ccccc2)CCN(C)CC1 | inactive | –
CCOC(=O)C(SP(=S)(OC)OC)c1ccccc1 (stereo not given) | 1.26 µM (active) | –
CCOP(=S)(OCC)Oc1ccc(Cl)cc1Cl | 3.56 µM (active) | –
O=[N+]([O-])CCO | inactive | –
CCN[C@@H](C)Cc1cccc(C(F)(F)F)c1 | inactive | –
Cc1ccc(-c2nc3ccc(C)cn3c2CC(=O)N(C)C)cc1 | inactive | –
CCCOC(=O)c1cncn1C(C)c1ccccc1 (stereo not given) | 13.8 µM (active) | –
CCSC(=O)Cl | inactive | –
O=C(O)c1c(Cl)ccc2cc(Cl)cnc12 | 79.6 µM (active) | –
C=C(C)[C@H]1CN[C@H](C(=O)O)[C@H]1CC(=O)O | inactive | –
CCc1cc(OC)c(C[C@H](C)N)cc1OC | inactive | –
CC(C)(C)NC[C@H](O)c1ccc(O)cc1Cl | inactive | –
O=C(O)C(F)(F)C(F)(F)C(F)(F)C(F)(F)C(F)(F)C(F)(F)F | 6.33 µM (active) | –
CCC(=O)c1ccc(Cl)cc1 | inactive | –

SMILES | Potency | activity change, negative = inhibition
CNC(=O)Oc1cc(C)c(N(C)C)c(C)c1 | inactive | –
Cc1ccc(S(=O)(=O)N[C@@H](CCCCN)C(=O)CCl)cc1 | inactive | –
CC(C)N(Cc1ccccc1)C(=O)C(C)(C)C | 35.6 µM (active) | –
CCCN1CCC[C@@H]2Cc3[nH]ncc3C[C@H]21 | inactive | –
Clc1cc2c(cc1Cl)Oc1cc(Cl)c(Cl)cc1O2 | – | 2.52% [at 0.435 µM]
NC(=O)CS(=O)C(c1ccccc1)c1ccccc1 (stereo not given) | inactive | –
CCNP(=S)(OC)O/C(C)=C/C(=O)OC(C)C (stereo not given) | 0.633 µM (active) | –
Cc1ccc(Cl)c(O)c1 | inactive | –
CCOC1Oc2ccc(OS(C)(=O)=O)cc2C1(C)C (stereo not given) | 22.3 µM (active) | –
NC1(c2ccccc2)CCCCC1 | inactive | –
CCN[C@H](C)Cc1cccc(C(F)(F)F)c1 | inactive | –
O=P(O)(O)CN(CP(=O)(O)O)CP(=O)(O)O | inactive | –
CC(=O)CN(CC(C)=O)N=O | inactive | –
C/C(=N\NC(=O)Nc1cc(F)cc(F)c1)c1ncccc1C(=O)O | 10 µM (active) and 12.6 µM (active) | –
CN=CNc1ccc(C)cc1C | inactive | –
CC(C)(C)c1cc(O)ccc1O | 31.7 µM (active) | –
CS(=O)(=O)c1ccc(C(=O)C2C(=O)CCCC2=O)c(Cl)c1COCC(F)(F)F | 6.33 µM (active) | –
CN(C)C(=O)Oc1cc(OC(=O)N(C)C)cc(C(O)CNC(C)(C)C)c1 (stereo not given) | inactive | –
S=C=S | 49.7 µM (active) | –
Oc1ccc2c3c1O[C@H]1[C@@H](O)C=C[C@H]4[C@@H](C2)NCC[C@@]341 | inactive | –
